This is a sample that favours compounds with a hit; in the whole collection about 6.7% have one here.
T cruzi growth-1: inhibitors of T. cruzi proliferation. actives 5.9% (n = 77,000). AID 624255. inhibition, % at 8.34 µM. T. cruzi beta-gal in NIH3T3, GalScreen luminescence, 90 h;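 active = mean inhibition above about 93%, with at least 55% of replicates each passing it, limit read from the data, passing the limit was not always enough; inconclusive = only one of those two conditions holds; inactive = neither condition holds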
C diff HTS: C. difficile growth inhibition; Clostridium difficile clinical isolate growth, OD600, 24 h; active compounds read low; growth activity, negative = inhibition, % at 16 µg/mL (by protocol); actives 0.25% (n = 86,000); AID 1259249;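 active = mean growth activity at or below -80% and every replicate also at or below -80%; inconclusive = mean at or below -80% but some replicate above -80%; inactive = mean growth activity above -80%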;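 note: 0% = DMSO wells and -100% = levofloxacin 16 µg/mL wells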
Pf Dd2 inh: P. falciparum Dd2 growth inhibition; SYBR Green, 72 h; active compounds read low; activity change, % at 10 µM; actives 2.3% (n = 94,000); in the data active = activity change below about -80%; inconclusive = no clear call, values can overlap the other calls
T cruzi growth-2: Trypanosoma cruzi proliferation inhibition. actives 72% (n = 5,600). inhibition, % at 8.35 µM. T. cruzi beta-gal in NIH3T3, GalScreen luminescence, 90 h. shares compounds with T cruzi growth-1;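 active = mean replicate inhibition above about 95% and at least 55% of replicates individually reaching it, limit read from the data; inconclusive = only one of the two criteria is met; inactive = neither criterion is met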
T cruzi growth-3: inhibitors of T. cruzi proliferation; shares compounds with T cruzi growth-1; T. cruzi beta-gal in NIH3T3, GalScreen luminescence, 90 h; inhibition, % at 2.09 µM; actives 21% (n = 5,600); AID 651740;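 active = mean inhibition above about 95%, with at least 55% of replicates also reaching it, limit read from the data; inconclusive = meets just one of the two conditions; inactive = meets neither condition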;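 note: plate controls were neutral control median for no effect and positive control median for full effect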
NIH3T3 tox: cytotoxicity in mouse NIH/3T3 fibroblasts | NIH/3T3 viability, CellTiter-Glo ATP luminescence, 90 h | actives 14% (n = 5,600) | shares compounds with T cruzi growth-1 | cytotoxicity (signal decrease), % at 8.35 µM;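 active = mean signal decrease across replicates above about 35% based on untreated-well scatter, with enough replicates individually passing, limit read from the data; inconclusive = no rule stated though some were filed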;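 note: 0% = median of neutral control wells and 100% = median of positive control wells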
3T3 cytotox 2: NIH/3T3 (mouse) viability loss; shares compounds with T cruzi growth-1; NIH/3T3 viability, CellTiter-Glo ATP luminescence, 90 h; inhibition, % at 24.9 µM; actives 56% (n = 5,600);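 active = mean loss of cell viability signal at or above a set limit, and enough replicates individually reaching it; inconclusive = meets only the mean limit or only the replicate share; inactive = meets neither condition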;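 note: 0% = median of neutral control wells and 100% = median of positive control wells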
* hit, by the source's call; ? = inconclusive; nt = no result given.

SMILES | T cruzi growth-1 | C diff HTS | Pf Dd2 inh | T cruzi growth-2 | T cruzi growth-3 | NIH3T3 tox | 3T3 cytotox 2
C[C@@H]1CN([C@H](C)CO)S(=O)(=O)c2ccc(-c3ccccc3F)cc2O[C@H]1CN(C)S(C)(=O)=O | -23.8 | -1.7 | -73.2 | nt | nt | nt | nt
N#C[C@@H]1[C@@H](c2ccccc2)[C@@H](CO)N1C(=O)c1cccnc1 | 21.6 | -18.1 | 43.0 | nt | nt | nt | nt
CO[C@H]1CN(C)C(=O)c2cc(NC(=O)CC(F)(F)F)ccc2OC[C@H](C)N(C(=O)C2CCOCC2)C[C@@H]1C | nt | -12.0 | 39.1 | nt | nt | nt | nt
O=C(c1ccc(F)cc1)N1CCCCN2[C@H](CO)[C@H](c3ccc(C#CC4(O)CCCC4)cc3)[C@@H]2C1 | 107.3* | 6.2 | 17.1 | 103.3* | -23.0 | 13.2 | 18.5
C[C@H](CO)N1C[C@H](C)[C@@H](CN(C)S(=O)(=O)c2ccc(F)cc2)OCCCC[C@H](C)Oc2ccc(NC(=O)Nc3ccc(C(F)(F)F)cc3)cc2C1=O | 87.7 | nt | -33.0 | nt | nt | nt | nt
C[C@H](CO)N1C[C@H](C)[C@H](CN(C)C(=O)Nc2ccc(-c3ccccc3)cc2)OCc2ccccc2-c2ccccc2C1=O | nt | -5.7 | -66.8 | nt | nt | nt | nt
C[C@@H]1CCCCO[C@H](CN(C)C(=O)Nc2ccccc2)[C@H](C)CN([C@@H](C)CO)C(=O)c2cc(NC(=O)Cc3ccccc3)ccc2O1 | 39.5 | nt | -59.0 | nt | nt | nt | nt
C[C@H](CO)N1C[C@H](C)[C@H](CN(C)Cc2ccc(-c3ccccc3)cc2)Oc2ccc(NS(=O)(=O)c3cccs3)cc2C1=O | 55.6 | 8.5 | -11.4 | nt | nt | nt | nt
CC(C)c1cn(CC[C@H]2CC[C@@H](NC(=O)Nc3cc(Cl)cc(Cl)c3)[C@@H](CO)O2)nn1 | 2.1 | nt | -45.1 | nt | nt | nt | nt
CC(C)CC#Cc1ccc2c(c1)O[C@H](CN(C)CC1CC1)[C@H](C)CN([C@@H](C)CO)S2(=O)=O | ? | 13.1 | -47.5 | 100.1* | 89.6 | 39.9* | 106.8*
CC=Cc1ccc2n(c1=O)C[C@@H]1[C@@H](CO)[C@H](C(=O)NCc3ccccn3)[C@H]2N1CC1CC1 (mixture of isomers) | 60.5 | -3.7 | 1.0 | nt | nt | nt | nt
N#C[C@H]1[C@H](c2ccc(C#CCC3CCCC3)cc2)[C@@H](CO)N1C(=O)CN1CCOCC1 | 83.0 | -3.7 | -31.4 | nt | nt | nt | nt
Cc1ccc(S(=O)(=O)N(C)C[C@H]2Oc3cc(Br)ccc3S(=O)(=O)N([C@H](C)CO)C[C@H]2C)cc1 | 66.7 | 14.3 | -6.1 | nt | nt | nt | nt
C/C=C/c1ccc([C@@H]2[C@@H](CO)N3CCCCN(C(=O)Nc4ccc(F)cc4)C[C@@H]23)cc1 | 97.2* | 36.7 | -36.0 | 108.5* | 38.8 | 16.6 | 73.9*
O=C(NCCc1ccccc1)[C@H]1[C@H](CO)[C@H]2Cn3c(cccc3=O)[C@@H]1N2C(=O)C1CCC1 | 99.2* | -4.0 | 0.3 | 66.1 | 21.0 | 9.9 | -11.3
COc1ccccc1S(=O)(=O)N(C)C[C@H]1Oc2ncc(-c3ccc(C)cc3)cc2C(=O)N([C@H](C)CO)C[C@@H]1C | 98.7* | 18.4 | -39.3 | 99.3* | 70.9 | 63.8* | 36.9*
C[C@H]1CN([C@@H](C)CO)C(=O)c2cc(C#CC3CCCCC3)cnc2O[C@@H]1CN(C)S(=O)(=O)c1ccccc1 | ? | 1.4 | -29.8 | 111.2* | 80.3 | 13.4 | 86.8*
O=C(NCC[C@H]1CC[C@H](NC(=O)C2CC2)[C@H](CO)O1)c1ccc(F)cc1 | nt | -2.7 | nt | nt | nt | nt | nt
Cc1noc(C)c1S(=O)(=O)Nc1ccc2c(c1)C(=O)N([C@@H](C)CO)C[C@@H](C)[C@@H](CN(C)S(=O)(=O)c1ccc(F)cc1)O2 | -6.5 | -6.9 | 32.1 | nt | nt | nt | nt
CCC(=O)N1CCCCN2[C@H](CO)[C@@H](c3ccc(C#Cc4cccnc4)cc3)[C@@H]2C1 | 43.5 | 8.6 | 19.1 | nt | nt | nt | nt
COCC(=O)N1CCC2(CC1)CN(Cc1ccccc1Cl)[C@@H](CO)c1[nH]c3cc(OC)ccc3c12 | nt | 2.7 | ? | nt | nt | nt | nt
COc1ccc(C#Cc2ccc([C@@H]3[C@@H](CO)N4CCCCN(S(=O)(=O)c5ccccc5)C[C@@H]34)cc2)cc1 | 71.3 | -7.2 | 3.6 | nt | nt | nt | nt
O=C(Nc1cccc(F)c1)N1CCCCN2[C@@H](CO)[C@@H](c3ccc(C#Cc4ccccc4)cc3)[C@@H]2C1 | 79.2 | 64.3 | -62.3 | nt | nt | nt | nt
CCC(=O)N1CCC2(CC1)CN(C(=O)Cc1ccccc1)[C@@H](CO)c1c2c2ccc(OC)cc2n1C | nt | 6.6 | -74.3 | nt | nt | nt | nt
CC(=O)N1CCCCN2[C@@H](CO)[C@H](c3ccc(-c4ccccc4)cc3)[C@@H]2C1 | 103.8* | -19.7 | -12.7 | 64.9 | 45.8 | 32.4 | 42.4*
SMILES | T cruzi growth-1 | C diff HTS | Pf Dd2 inh | T cruzi growth-2 | T cruzi growth-3 | NIH3T3 tox | 3T3 cytotox 2
CC(C)CC#Cc1ccc2c(c1)O[C@H](CN(C)CC1CCOCC1)[C@H](C)CN([C@H](C)CO)S2(=O)=O | ? | 4.6 | -19.1 | 108.1* | 85.3 | 21.8 | 104.9*
CC(C)NC(=O)N1[C@@H](C#N)[C@H](c2ccc(C#CC3CCCC3)cc2)[C@@H]1CO | 99.6* | 1.0 | -18.4 | 105.5* | 49.9 | -0.5 | 51.8*
CCC(=O)N(C)C[C@H]1Oc2cc(C#CC3CCCCC3)ccc2S(=O)(=O)N([C@H](C)CO)C[C@@H]1C | 107.9* | -3.7 | -58.8 | 101.6* | 70.4 | 12.1 | 82.7*
CCC(=O)N1CC2(C1)[C@H](c1ccc(-c3ccc(F)cc3)cc1)[C@H](CO)N2C(=O)CC | nt | 1.6 | -19.4 | nt | nt | nt | nt
CO[C@@H]1CN(C)C(=O)c2cc(NC(=O)c3cc(C)on3)ccc2OC[C@H](C)NC[C@@H]1C | 18.6 | nt | 0.4 | nt | nt | nt | nt
COc1cccc(C#Cc2ccc3c(c2)[C@H]2[C@H](CCN2C(=O)Cc2ccccc2)[C@H](CO)N3)c1 | nt | -7.3 | -44.8 | nt | nt | nt | nt
Cc1ccccc1-c1ccc([C@H]2[C@H](CO)N3C(=O)CN(C(=O)Cc4ccccn4)C[C@@H]23)cc1 | nt | 27.4 | 10.3 | nt | nt | nt | nt
O=C(C1CCC1)N1CC(=O)N2[C@H](CO)[C@@H](c3ccc(C#Cc4cccc(F)c4)cc3)[C@H]2C1 | nt | -20.7 | 3.8 | nt | nt | nt | nt
COCC(=O)N(C)C[C@@H]1Oc2cc(-c3ccc(OC)cc3)ccc2S(=O)(=O)N([C@H](C)CO)C[C@H]1C | -5.8 | 0.7 | -4.0 | nt | nt | nt | nt
O=C(c1ccccc1)N1CC[C@@H]2[C@@H](CO)Nc3ccc(-c4ccccc4F)cc3[C@@H]21 | 108.3* | -9.1 | -4.3 | 108.3* | 78.8 | 8.5 | ?
